# Assay results from ChEMBL document CHEMBL3988442, “University of Dundee, Small-Polar-MMV Screening Library” (2021).
# Target: T1, Methionyl-tRNA synthetase, putative (Leishmania donovani (strain BPK282A1)) (UniProt E9BF75)
# T1 sequence (whole entry): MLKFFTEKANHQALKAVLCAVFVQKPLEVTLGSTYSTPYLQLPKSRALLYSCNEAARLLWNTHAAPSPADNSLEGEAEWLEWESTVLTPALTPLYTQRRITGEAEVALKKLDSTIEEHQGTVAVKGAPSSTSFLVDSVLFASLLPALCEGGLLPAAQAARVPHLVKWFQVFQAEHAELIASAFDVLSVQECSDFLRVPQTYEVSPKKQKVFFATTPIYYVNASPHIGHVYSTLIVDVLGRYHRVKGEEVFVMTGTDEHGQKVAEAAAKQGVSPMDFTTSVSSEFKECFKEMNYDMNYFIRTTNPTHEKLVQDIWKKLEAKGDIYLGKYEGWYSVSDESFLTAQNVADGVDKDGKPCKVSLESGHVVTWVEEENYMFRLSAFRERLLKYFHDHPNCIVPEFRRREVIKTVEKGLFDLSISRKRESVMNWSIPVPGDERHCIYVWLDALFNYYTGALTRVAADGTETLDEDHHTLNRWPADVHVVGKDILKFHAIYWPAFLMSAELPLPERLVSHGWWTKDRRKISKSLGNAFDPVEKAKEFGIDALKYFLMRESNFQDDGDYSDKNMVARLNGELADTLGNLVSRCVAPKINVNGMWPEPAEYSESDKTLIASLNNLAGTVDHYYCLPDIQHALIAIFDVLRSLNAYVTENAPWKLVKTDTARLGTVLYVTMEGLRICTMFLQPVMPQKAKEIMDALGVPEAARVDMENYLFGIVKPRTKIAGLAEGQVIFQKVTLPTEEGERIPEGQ
# Assay: Leishmania donovani Methionine tRNA synthetase (LdMetRS):v7. Dose response assay
# Type: functional
# Parameters: conc 80 nM, time 150 minutes
compound,measurement,setting,value
CN(c1ncnc2c1CCC2)C1CCCN(c2cccnn2)C1 (stereo not given),PXC50,MAX_EFFECT 11.7370892,< 4
same,PXC50,MAX_EFFECT 15.37037037,< 4
Cc1nc(N2C[C@@H](CN3CCCN(C)CC3)[C@@H](CO)C2)c2ccsc2n1,PXC50,MAX_EFFECT 12.53263708,< 4
same,PXC50,MAX_EFFECT 15.40469974,< 4
CCOC(=O)c1sc2nc(C)nc(NC3CCCCC3)c2c1C,PXC50,MAX_EFFECT 13.06532663,< 4
same,PXC50,MAX_EFFECT 16.95331695,< 4
Cc1nc2c(-c3nc(-c4ccccc4N)n[nH]3)cccn2c1C,PXC50,MAX_EFFECT 15.34883721,< 4
same,PXC50,MAX_EFFECT 20.27972028,< 4
CCOC(=O)c1sc2nc(C)nc(NC3CCN(C4CC4)CC3)c2c1C,PXC50,MAX_EFFECT 19.59798995,< 4
same,PXC50,MAX_EFFECT 24.32432432,< 4
CC[C@H](C)[C@H](Nc1nc(C)nc2sc3c(c12)CCCC3)C(=O)O,PXC50,MAX_EFFECT 21.80851064,< 4
same,PXC50,MAX_EFFECT 23.31606218,< 4
Cc1nc(N2CCN(c3cnccn3)CC2)c2c3c(sc2n1)CCCC3,PXC50,MAX_EFFECT 22.45989305,< 4
same,PXC50,MAX_EFFECT 25.13661202,< 4
Nc1nc(CSc2ncccn2)nc2sc3c(c12)CCCC3,PXC50,MAX_EFFECT 24.53333333,< 4
same,PXC50,MAX_EFFECT 26.98412698,< 4
CCN(CC)c1ccc2ccc(C(=O)N(C)C)cn12,PXC50,MAX_EFFECT 27.22222222,< 4
same,PXC50,MAX_EFFECT 35.21126761,< 4
O=C1CN(c2nc(-c3cccs3)nc3sc4c(c23)CCCC4)CCN1,PXC50,MAX_EFFECT 29.33333333,< 4
same,PXC50,MAX_EFFECT 31.74603175,< 4
CS(=O)(=O)N1CCN(c2ccc3ccc(C(=O)NCCO)cn23)CC1,PXC50,MAX_EFFECT 34.44976077,< 4
same,PXC50,MAX_EFFECT 46.06946984,< 4
Cc1cc2ccc(N3CCN(S(C)(=O)=O)CC3)n2cc1C(=O)NC1CCCC1,PXC50,MAX_EFFECT 43.22916667,< 4
same,PXC50,MAX_EFFECT 44.29824561,< 4
O=C(c1c[nH]cn1)N1CCC(F)(F)C2(CCN(c3cccc(F)c3)C2)C1 (stereo not given),PXC50,MAX_EFFECT 45.5399061,< 4
same,PXC50,MAX_EFFECT 46.11111111,< 4
CS(=O)(=O)N1CCN(c2ccc3ccc(C(=O)NCC4(CO)CCCC4)cn23)CC1,PXC50,MAX_EFFECT 45.93301435,< 4
same,PXC50,MAX_EFFECT 48.99451554,< 4
Cn1cc(CN2CCC(F)(F)C3(CCN(c4ncccn4)C3)C2)cn1 (stereo not given),PXC50,MAX_EFFECT -0.938967136,< 4
same,PXC50,MAX_EFFECT -2.777777778,< 4
Cc1cc2c(N3CCC(C(N)=O)CC3)nc(-c3cccnc3)nc2s1,PXC50,MAX_EFFECT 10.38251366,< 4
same,PXC50,MAX_EFFECT 13.36898396,< 4
Cc1noc(CCNC(=O)c2ccc3ccc(N4CCN(S(C)(=O)=O)CC4)n3c2)n1,PXC50,"BOTTOM 5.724020306, HILLSLOPE 2.592848239, MAX_EFFECT 58.13528336, TOP 58.43223286",4.74
same,PXC50,"BOTTOM -1.848364429, HILLSLOPE 1.849781613, MAX_EFFECT 52.63157895, TOP 54.86189083",4.91
Cc1nc(NCc2ccccn2)c2cc(C)sc2n1,PXC50,MAX_EFFECT 3.015075377,< 4
same,PXC50,MAX_EFFECT 6.633906634,< 4
CS(=O)(=O)N1CCN(c2ccc3ccc(C(=O)NCCS(=O)(=O)N4CCOCC4)cn23)CC1,PXC50,"BOTTOM 0.75923045, HILLSLOPE 2.636958023, MAX_EFFECT 55.02392344, TOP 52.30756256",5
same,PXC50,"BOTTOM 6.938223691, HILLSLOPE 3.502169957, MAX_EFFECT 60.32906764, TOP 60.07357055",4.85
Cc1sc2nc(CCN)nc(N(CCN(C)C)CC3CCCO3)c2c1C (stereo not given),PXC50,MAX_EFFECT 8.838383838,< 4
same,PXC50,MAX_EFFECT 10.20408163,< 4
NCc1ccc(Cl)cc1Cl,PXC50,MAX_EFFECT 13.60691145,< 3
same,PXC50,MAX_EFFECT 15.77946768,< 3
CNC(=O)CN(C)c1nc(C)nc2sc3c(c12)CCC3,PXC50,MAX_EFFECT 5.291005291,< 4
same,PXC50,MAX_EFFECT 6.4,< 4
CS(=O)(=O)N1CCN(c2ccc3ccc(C(=O)NC4CCN(c5ncccn5)CC4)cn23)CC1,PXC50,"BOTTOM 1.498519447, HILLSLOPE 2.25926472, MAX_EFFECT 69.85645933, TOP 69.17206782",4.97
same,PXC50,"BOTTOM 9.613017987, HILLSLOPE 3.179249655, MAX_EFFECT 74.58866545, TOP 74.15419217",4.86
Oc1c(Cl)cc(Cl)cc1CNc1nccs1,PXC50,MAX_EFFECT 15.39923954,< 3
same,PXC50,MAX_EFFECT 20.51835853,< 3
Cc1nc(NCCCN2CCC(O)CC2)c2c(-c3cccs3)csc2n1,PXC50,MAX_EFFECT 4.325699746,< 4
same,PXC50,MAX_EFFECT 7.808564232,< 4
CC(C)C[C@H](N)COc1ccccc1-c1ccn(C)n1,PXC50,MAX_EFFECT 7.660455487,< 4
same,PXC50,MAX_EFFECT 10.87420043,< 4
Cc1nc(N2CCc3ccccc3C2)c2c3c(sc2n1)CCC3,PXC50,"BOTTOM 1.539204696, HILLSLOPE 1.85727021, MAX_EFFECT 61.30653266, TOP 67.5568533",4.58
same,PXC50,"BOTTOM -2.995522408, HILLSLOPE 1.216214635, MAX_EFFECT 78.37837838, TOP 108.7860492",4.36
Nc1noc2ccc(-c3cnc4ccc(NCc5cccnc5)nn34)cc12,PXC50,MAX_EFFECT 15.26717557,< 4
same,PXC50,MAX_EFFECT 15.78947368,< 4
Cc1nc(N(C)CC(=O)N(C)C)c2c3c(sc2n1)CCC3,PXC50,MAX_EFFECT 0.0,< 4
same,PXC50,MAX_EFFECT 1.058201058,< 4
CC(C)C[C@@H](COc1cccc(F)c1Oc1ccc(Cl)cc1)NS(C)(=O)=O,PXC50,MAX_EFFECT 6.609808102,< 4
same,PXC50,MAX_EFFECT 8.902691511,< 4
